HepG2 tox = qHTS for Inhibitors of TGF-b: Cytotox Counterscreen | AID 588856, 2011 | HepG2 CAGA-GFP viability, ATP luminescence, 18 h | actives 0.76% (n = 410,000) | Potency, µM (doses to about 46.1 µM), for the others: at the highest dose activity change, negative = cytotoxicity, most hits filed as cytotoxic; further: potency means the concentration at half of the fitted maximal effect
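CellTiter-Glo luminescence gave cytotoxicity after 18 hours at 37 degrees C. The cells were HepG2 CAGA-GFP in 1% FBS DMEM, stimulated with 500 pg/mL TGF-beta after compound addition. %Activity was normalised to no-cell wells (complete cell-killing) and DMSO (no toxicity), and curves were fitted and classified.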
TDP1 cell CPT = qHTS for Inhibitors of human tyrosyl-DNA phosphodiesterase 1 (TDP1): qHTS in cells in presence of CPT; chicken DT40 Tdp1-/-;hTDP1 cells + 20 nM CPT, ATP luminescence, 48 h; Potency, µM (doses to about 46.2 µM), for inactives: at the top dose activity change, negative = growth inhibition, most hits filed as inhibitors; actives 12% (n = 420,000); AID 686979, 2013; further: potency means the concentration at half of the fitted maximal effect; on the % scale 0 is the no-effect control and ±100 the full control effect; nearly all actives have a fitted effect of over 55% in size
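Cell growth measured by CellTiter-Glo luminescence after a minimum 48 h, 37 C compound exposure with 20 nM CPT in Tdp1-knockout DT40 cells stably expressing hTDP1, seeded 400/well; qHTS titration format.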
S-ASM inh = Inhibitors of Secretory Acid Sphingomyelinase (S-ASM): qHTS; Sphingomyelin phosphodiesterase (Homo sapiens), P17405; placental ASM, HMU-PC fluorogenic substrate, 60 min; Potency, µM (doses to about 57.5 µM), inactives show top-dose activity change, negative = inhibition, hits mostly inhibitors; actives 0.006% (n = 340,000); further: potency means the concentration at half of the fitted maximal effect
Target sequence (P17405 47-631 limits assumed): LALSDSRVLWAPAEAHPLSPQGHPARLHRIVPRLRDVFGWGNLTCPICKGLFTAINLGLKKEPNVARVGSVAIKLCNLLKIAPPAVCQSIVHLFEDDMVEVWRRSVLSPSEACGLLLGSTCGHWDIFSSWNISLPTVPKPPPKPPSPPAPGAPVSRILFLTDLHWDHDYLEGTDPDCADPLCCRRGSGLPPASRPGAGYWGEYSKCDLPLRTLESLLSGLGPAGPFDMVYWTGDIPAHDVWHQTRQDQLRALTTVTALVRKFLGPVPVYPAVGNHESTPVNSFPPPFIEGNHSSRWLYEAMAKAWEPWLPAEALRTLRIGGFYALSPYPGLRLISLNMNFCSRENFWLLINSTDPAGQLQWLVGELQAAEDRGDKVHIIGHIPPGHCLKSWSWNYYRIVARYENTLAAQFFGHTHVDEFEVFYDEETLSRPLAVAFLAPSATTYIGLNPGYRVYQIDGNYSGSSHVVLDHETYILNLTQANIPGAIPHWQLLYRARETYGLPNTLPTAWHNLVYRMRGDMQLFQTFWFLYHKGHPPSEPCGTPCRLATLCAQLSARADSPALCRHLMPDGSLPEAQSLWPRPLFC
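Steps: dispense placental human ASM, pin compound, wait 10 min at room temperature, add HMU-PC0 substrate at 9 uM final, incubate 60 min at 37 °C, add stop solution raising pH to 10, read fluorescence.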
TDP1 cell noCPT = qHTS for Inhibitors of human tyrosyl-DNA phosphodiesterase 1 (TDP1): qHTS in cells in absence of CPT; DT40 Tdp1-/- hTDP1 cells, no CPT, ATP luminescence, 48 h; AID 686978, 2013; actives 15% (n = 420,000); Potency, µM (highest dose often 46.2 µM), for the others: at the highest dose activity change, negative = growth inhibition, actives largely listed as inhibitors; further: potency means the concentration at half of the fitted maximal effect; on the % scale 0 is the no-effect control and ±100 the full control effect; nearly all actives have a fitted effect of over 55% in size
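Growth kinetics read by CellTiter-Glo luminescence after ≥48 hr at 37 °C. Cells: DT40 Tdp1-/- stably carrying human TDP1, 400 per well, compound exposure in the absence of CPT (DMSO vehicle).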
IL-1B inflam inh = qHTS for Inhibitors of Inflammasome Signaling: IL-1-beta AlphaLISA Primary Screen; THP-1 LPS/ATP IL-1B secretion, AlphaLISA, 16 h; hits give low values; AID 743279, 2014; actives 4.7% (n = 360,000); activity change, % at 57.5 µM; in the data active means activity change below about -50%; inconclusive means mostly about -30% to -49%; further: on the % scale 0 is the no-effect control and ±100 the full control effect
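Secreted IL-1B measured by AlphaLISA bead assay after 16 h compound exposure of THP-1 cells; compounds (final up to 57.5 uM) added 1 h before LPS (250 ng/mL) and ATP (1.25 mM) stimulation; lower signal means less secretion.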
TGFb inhibitor = qHTS for Inhibitors of TGF-b; Potency, µM (highest dose often 46.1 µM), without a hit: at the highest dose activity, negative = inhibition, actives largely listed as inhibitors; actives 1.2% (n = 410,000); HepG2 CAGA-GFP TGF-b/SMAD3 reporter, GFP fluorescence, 18 h; TGF-beta stimulated, 500 pg/mL final; further: potency means the concentration at half of the fitted maximal effect; on the % scale 0 is the no-effect control and ±100 the full control effect; nearly all actives have a fitted effect of over 65% in size
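HEPG2 CAGA-GFP, 1000 cells/well; 2 h settle, 37 C; cpd via pin tool; TGF-b 500 pg/mL final; 18 h, 37 C; GFP imaging ex488/em500-530; %Activity normalised to -TGF-b and +DMSO controls; CRC fit, curve class.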
* marks the source's active call; other numbers are inactive results; [ ] = remark or other dose. Shown are actives, neighbours in structure and some others; about 19% of the full set was active somewhere. Unless noted, the call rests on the fitted dose curve; in most records, active means well fitted curve in the direction sought with a large enough effect; inconclusive means small, poorly fitted or top-dose-only effect, or another doubt; inactive means no such curve, though single readings can be large; an effect the other way counts as inactive or inconclusive.

What do the screens show for `Cc1ccc(NC(=O)CN(C)S(=O)(=O)c2cccc3cccnc23)cc1C`?
HepG2 tox: -21.1%; TDP1 cell CPT: inconclusive; S-ASM inh: -0.7%; TDP1 cell noCPT: 14.6µM*; IL-1B inflam inh: -22.5; TGFb inhibitor: 1.3%

Results for Cc1ccc(F)cc1C(=O)N1CCCCC1c1cc(C(=O)Nc2ccc(F)c(Cl)c2)no1 (configuration not stated) ?
HepG2 tox: -8.6%; TDP1 cell CPT: 20.6µM*; TDP1 cell noCPT: 14.6µM*; IL-1B inflam inh: -18.7; TGFb inhibitor: -13.3%

How did O=C(COc1ccccc1)NC(=S)Nc1cccc2c(O)cccc12 do in these assays?
HepG2 tox: -58.6%; TDP1 cell CPT: inconclusive; TDP1 cell noCPT: 25.9µM*; IL-1B inflam inh: 64.5; TGFb inhibitor: inconclusive

Results for CC(C(=O)OCC(=O)c1ccc(Br)cc1)N1C(=O)C2C3CCC(C3)C2C1=O (configuration not stated) ?
HepG2 tox: -36.8%; TDP1 cell CPT: -1.0%; S-ASM inh: 2.0%; TDP1 cell noCPT: -14.6%; IL-1B inflam inh: 14.3; TGFb inhibitor: -1.1%

Results for O=C(NC(=S)Nc1ccccc1N1CCOCC1)c1ccccc1F ?
HepG2 tox: -0.7%; TDP1 cell CPT: inconclusive; S-ASM inh: 1.4%; TDP1 cell noCPT: inconclusive; IL-1B inflam inh: -7.7; TGFb inhibitor: 11.2%

How did N#Cc1cc([N+](=O)[O-])ccc1NC(=O)CSc1n[nH]c(=O)n1C1CC1 do in these assays?
HepG2 tox: 1.3%; TDP1 cell CPT: -16.7%; S-ASM inh: -0.7%; TDP1 cell noCPT: -21.0%; IL-1B inflam inh: -6.5; TGFb inhibitor: 4.7%

How did Cc1cc(NC(=O)CC(C)C)c(=O)n(Cc2cccc(F)c2)c1 do in these assays?
HepG2 tox: -22.5%; TDP1 cell CPT: -17.7%; S-ASM inh: -0.8%; TDP1 cell noCPT: -23.6%; IL-1B inflam inh: -9.9; TGFb inhibitor: -12.6%

Results for CC(C)c1ccc(C2NC(=O)NC3=C2CCc2ccccc23)cc1 (configuration not stated) ?
HepG2 tox: -45.1%; TDP1 cell CPT: 13µM*; S-ASM inh: 9.4%; TDP1 cell noCPT: 14.6µM*; IL-1B inflam inh: -5.6; TGFb inhibitor: inconclusive

How did CC(NS(=O)(=O)CCNC(=O)c1ccccc1)c1ccccc1 (configuration not stated) do in these assays?
HepG2 tox: 1.9%; TDP1 cell CPT: 9.2%; S-ASM inh: 2.1%; TDP1 cell noCPT: 4.1%; IL-1B inflam inh: -5.3; TGFb inhibitor: -0.4%

What do the screens show for `O=C(c1cc(-c2ccccn2)nc2ccc(Br)cc12)N1CCN(S(=O)(=O)c2ccccc2)CC1`?
HepG2 tox: -2.0%; TDP1 cell CPT: inconclusive; S-ASM inh: -1.7%; TDP1 cell noCPT: inconclusive; IL-1B inflam inh: 49.9; TGFb inhibitor: 6.5%

What do the screens show for `C[C@@H]1COC(=O)[C@@H](Cc2ccc(F)cc2)C/C=C\C[C@H](CC(=O)N(CCO)Cc2ccccc2)C(=O)N1`?
HepG2 tox: -19.1%; TDP1 cell CPT: inconclusive; S-ASM inh: -0.4%; TDP1 cell noCPT: inconclusive; IL-1B inflam inh: -7.6; TGFb inhibitor: -5.2%

Results for O=C(Cc1ccc(Cl)cc1)NCC(=O)N1CCN(Cc2ccccc2)CC1 ?
HepG2 tox: 0.0%; TDP1 cell CPT: inconclusive; S-ASM inh: 1.0%; TDP1 cell noCPT: inconclusive; IL-1B inflam inh: inactive; TGFb inhibitor: -0.1%

How did CCN(CC)N=Nc1ccc(S(=O)(=O)Nc2c(C)n(C)n(-c3ccccc3)c2=O)cc1 do in these assays?
HepG2 tox: 2.9%; TDP1 cell CPT: -12.4%; S-ASM inh: -1.4%; TDP1 cell noCPT: -6.4%; IL-1B inflam inh: 0.0; TGFb inhibitor: 1.3%

Results for COc1ccc(Br)cc1CNC(=O)CCSCc1ccc(Cl)cc1 ?
HepG2 tox: 0.5%; TDP1 cell CPT: inconclusive; TDP1 cell noCPT: 25.9µM*; TGFb inhibitor: -2.1%

Results for C[C@H]1COC(=O)[C@@H](Cc2ccc(F)cc2)C/C=C\C[C@H](CC(=O)N(CCO)Cc2ccccc2)C(=O)N1 ?
HepG2 tox: -5.1%; TDP1 cell CPT: 20.6µM*; S-ASM inh: 2.4%; TDP1 cell noCPT: 23.1µM*; IL-1B inflam inh: 24.3; TGFb inhibitor: -16.4%

Results for O=C(NNc1ccccc1)Nc1cc(Cl)ccc1Cl ?
HepG2 tox: -28.0%; TDP1 cell CPT: -26.6%; S-ASM inh: -9.5%; TDP1 cell noCPT: -21.7%; IL-1B inflam inh: -97.3*; TGFb inhibitor: 6.0%

Results for CN(C(=O)c1cc2c(=O)n3ccccc3nc2n1C)c1ccccc1 ?
HepG2 tox: -1.5%; TDP1 cell CPT: 11.6µM*; TDP1 cell noCPT: inconclusive; TGFb inhibitor: -29.5%

How did CCN(c1ccccc1)S(=O)(=O)c1ccc(Oc2ccccc2)c(N)c1 do in these assays?
HepG2 tox: -12.7%; TDP1 cell CPT: inconclusive; S-ASM inh: -2.9%; TDP1 cell noCPT: inconclusive; IL-1B inflam inh: -25.2; TGFb inhibitor: -15.6%

What do the screens show for `COc1ccc(C(=O)Nc2ccc3ccccc3c2)cc1`?
HepG2 tox: -6.0%; TDP1 cell CPT: 3.6%; S-ASM inh: 0.3%; TDP1 cell noCPT: 3.0%; IL-1B inflam inh: -5.0; TGFb inhibitor: 4.6%

What do the screens show for `Cc1cccc(-c2noc(CN(C(C)C)S(=O)(=O)c3ccc(F)cc3)n2)c1`?
HepG2 tox: 4.2%; TDP1 cell CPT: inconclusive; S-ASM inh: -2.2%; TDP1 cell noCPT: inconclusive; IL-1B inflam inh: 5.0; TGFb inhibitor: -1.6%

What do the screens show for `COc1ccc(C(C(=O)NCc2ccccc2)N(C(=O)c2snc(C(N)=O)c2N)C2CCCC2)cc1O` (configuration not stated)?
HepG2 tox: 11.5%; TDP1 cell CPT: -13.9%; S-ASM inh: 19.8%; TDP1 cell noCPT: 4.0%; IL-1B inflam inh: -21.3; TGFb inhibitor: 0.2%

How did O=C(Oc1ccccc1C(=S)N1CCOCC1)c1cccc([N+](=O)[O-])c1 do in these assays?
HepG2 tox: 2.9%; TDP1 cell CPT: 13.6%; S-ASM inh: 0.9%; TDP1 cell noCPT: -4.1%; IL-1B inflam inh: 12.3; TGFb inhibitor: -5.4%

What do the screens show for `Cc1cc(C)n(CCNC(=O)[C@H]2O[C@@H](n3cnc4c(N)ncnc43)[C@H](O)[C@@H]2O)n1`?
HepG2 tox: -17.7%; TDP1 cell CPT: -14.1%; TDP1 cell noCPT: -2.3%; IL-1B inflam inh: 30.4; TGFb inhibitor: 12.3%

Results for CCNS(=O)(=O)c1ccc(OCCNS(C)(=O)=O)cc1 ?
HepG2 tox: 7.2%; TDP1 cell CPT: -18.7%; S-ASM inh: 6.4%; TDP1 cell noCPT: inconclusive; IL-1B inflam inh: -12.8; TGFb inhibitor: -4.5%

Assay outcomes as filed in PubChem.
